The values below come from ChEMBL document CHEMBL1961873, “Compounds: GSK PKIS; Assays: Nanosyn kinase panel” (2012).

For assay [1], the target named is Sphingosine kinase 1 (Homo sapiens) (UniProt Q9NYA1). The note with it: at 1 µM.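 Further: mean SPHK1 inhibition value reported from the GSK PKIS kinase panel screen.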
The target of assay [2] is T1, Sphingosine kinase 2 (Homo sapiens) (UniProt Q9NRA0).
T1 sequence (whole entry): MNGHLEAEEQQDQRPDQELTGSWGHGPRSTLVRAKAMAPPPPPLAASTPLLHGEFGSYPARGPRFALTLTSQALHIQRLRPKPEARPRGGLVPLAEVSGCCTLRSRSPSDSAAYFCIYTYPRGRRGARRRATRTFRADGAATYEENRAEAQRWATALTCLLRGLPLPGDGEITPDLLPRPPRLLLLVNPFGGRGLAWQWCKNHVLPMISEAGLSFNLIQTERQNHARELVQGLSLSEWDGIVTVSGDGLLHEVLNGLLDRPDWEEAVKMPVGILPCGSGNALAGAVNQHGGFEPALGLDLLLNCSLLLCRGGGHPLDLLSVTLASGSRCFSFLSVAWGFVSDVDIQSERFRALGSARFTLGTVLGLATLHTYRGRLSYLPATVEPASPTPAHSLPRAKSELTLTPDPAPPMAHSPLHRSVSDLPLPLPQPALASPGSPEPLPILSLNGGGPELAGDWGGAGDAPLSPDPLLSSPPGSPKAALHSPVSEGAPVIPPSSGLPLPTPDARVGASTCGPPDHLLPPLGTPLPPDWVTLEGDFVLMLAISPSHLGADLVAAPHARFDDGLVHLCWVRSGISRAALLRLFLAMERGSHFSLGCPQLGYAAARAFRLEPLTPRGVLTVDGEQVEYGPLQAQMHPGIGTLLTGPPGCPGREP
As to conditions: at 0.1 µM.

Assay [3] deals with T1, Sphingosine kinase 2 (Homo sapiens). As to conditions: at 1 µM.
For assay [4], the target named is Casein kinase II subunit alpha (Homo sapiens) (UniProt P68400). As to conditions: at 0.1 µM.
Chain of Casein kinase II subunit alpha (Homo sapiens) (P68400 whole entry, looked up): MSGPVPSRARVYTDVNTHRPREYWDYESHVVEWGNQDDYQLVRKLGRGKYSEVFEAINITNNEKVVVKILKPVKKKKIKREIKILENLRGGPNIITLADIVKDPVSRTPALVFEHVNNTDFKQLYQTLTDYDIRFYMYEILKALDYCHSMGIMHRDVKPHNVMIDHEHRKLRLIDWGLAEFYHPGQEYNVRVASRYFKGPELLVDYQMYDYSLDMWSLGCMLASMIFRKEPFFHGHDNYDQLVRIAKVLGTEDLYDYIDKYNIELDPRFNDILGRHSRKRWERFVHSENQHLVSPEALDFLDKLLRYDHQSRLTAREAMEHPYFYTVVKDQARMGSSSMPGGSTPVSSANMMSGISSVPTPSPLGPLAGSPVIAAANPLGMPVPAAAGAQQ
The target is the same in assay [5]. As to conditions: at 1 µM.
Assay [6] deals with T2, Inhibitor of nuclear factor kappa-B kinase subunit alpha (Homo sapiens) (UniProt O15111).
T2 sequence (whole entry): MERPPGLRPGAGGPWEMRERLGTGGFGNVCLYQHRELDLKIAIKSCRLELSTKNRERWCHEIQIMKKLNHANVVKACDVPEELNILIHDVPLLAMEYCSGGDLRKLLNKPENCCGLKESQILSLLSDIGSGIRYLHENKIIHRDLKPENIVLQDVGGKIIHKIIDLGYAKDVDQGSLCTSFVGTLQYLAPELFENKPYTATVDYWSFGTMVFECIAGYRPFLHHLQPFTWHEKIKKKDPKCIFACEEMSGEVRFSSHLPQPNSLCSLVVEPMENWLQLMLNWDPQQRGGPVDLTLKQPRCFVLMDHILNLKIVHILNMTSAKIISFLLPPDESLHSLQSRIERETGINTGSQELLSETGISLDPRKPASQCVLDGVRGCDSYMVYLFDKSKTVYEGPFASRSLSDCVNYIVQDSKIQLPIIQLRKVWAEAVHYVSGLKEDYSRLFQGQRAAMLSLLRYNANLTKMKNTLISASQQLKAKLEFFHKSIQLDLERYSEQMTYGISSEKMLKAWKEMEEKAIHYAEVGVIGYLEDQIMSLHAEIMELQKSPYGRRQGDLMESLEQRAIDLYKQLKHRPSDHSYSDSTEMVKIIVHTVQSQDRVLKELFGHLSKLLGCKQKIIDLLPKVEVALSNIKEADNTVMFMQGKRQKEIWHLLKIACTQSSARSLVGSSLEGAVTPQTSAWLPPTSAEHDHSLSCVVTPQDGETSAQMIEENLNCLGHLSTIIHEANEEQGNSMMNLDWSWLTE
As to conditions: at 0.1 µM.

The target in assay [7] is T2, Inhibitor of nuclear factor kappa-B kinase subunit alpha (Homo sapiens). The note with it: at 1 µM.
The target in assay [8] is T3, Inhibitor of nuclear factor kappa-B kinase subunit beta (Homo sapiens) (UniProt O14920).
T3 sequence (whole entry): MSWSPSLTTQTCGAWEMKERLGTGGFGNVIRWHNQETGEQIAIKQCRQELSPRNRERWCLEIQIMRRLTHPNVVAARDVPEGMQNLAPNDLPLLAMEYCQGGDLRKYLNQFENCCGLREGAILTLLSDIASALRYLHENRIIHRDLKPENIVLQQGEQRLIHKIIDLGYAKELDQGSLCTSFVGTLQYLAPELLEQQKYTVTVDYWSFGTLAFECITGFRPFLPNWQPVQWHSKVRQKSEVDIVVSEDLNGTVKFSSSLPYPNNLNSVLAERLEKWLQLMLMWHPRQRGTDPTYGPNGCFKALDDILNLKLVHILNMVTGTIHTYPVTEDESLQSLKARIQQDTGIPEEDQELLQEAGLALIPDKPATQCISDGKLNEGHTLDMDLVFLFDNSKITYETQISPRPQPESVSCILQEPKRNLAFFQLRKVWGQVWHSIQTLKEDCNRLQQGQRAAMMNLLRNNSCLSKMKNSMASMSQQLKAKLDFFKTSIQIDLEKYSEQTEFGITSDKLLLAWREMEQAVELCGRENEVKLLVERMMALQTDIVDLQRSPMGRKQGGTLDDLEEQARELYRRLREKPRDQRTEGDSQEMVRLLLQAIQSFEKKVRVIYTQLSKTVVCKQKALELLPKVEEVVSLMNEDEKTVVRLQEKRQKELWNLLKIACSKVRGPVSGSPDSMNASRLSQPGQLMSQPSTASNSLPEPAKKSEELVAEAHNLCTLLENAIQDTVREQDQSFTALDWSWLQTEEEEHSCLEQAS
As to conditions: at 0.1 µM.

Assay [9] deals with T3, Inhibitor of nuclear factor kappa-B kinase subunit beta (Homo sapiens). As to conditions: at 1 µM.
For assay [10], the target named is T4, Inhibitor of nuclear factor kappa-B kinase subunit epsilon (Homo sapiens) (UniProt Q14164).
T4 sequence (whole entry): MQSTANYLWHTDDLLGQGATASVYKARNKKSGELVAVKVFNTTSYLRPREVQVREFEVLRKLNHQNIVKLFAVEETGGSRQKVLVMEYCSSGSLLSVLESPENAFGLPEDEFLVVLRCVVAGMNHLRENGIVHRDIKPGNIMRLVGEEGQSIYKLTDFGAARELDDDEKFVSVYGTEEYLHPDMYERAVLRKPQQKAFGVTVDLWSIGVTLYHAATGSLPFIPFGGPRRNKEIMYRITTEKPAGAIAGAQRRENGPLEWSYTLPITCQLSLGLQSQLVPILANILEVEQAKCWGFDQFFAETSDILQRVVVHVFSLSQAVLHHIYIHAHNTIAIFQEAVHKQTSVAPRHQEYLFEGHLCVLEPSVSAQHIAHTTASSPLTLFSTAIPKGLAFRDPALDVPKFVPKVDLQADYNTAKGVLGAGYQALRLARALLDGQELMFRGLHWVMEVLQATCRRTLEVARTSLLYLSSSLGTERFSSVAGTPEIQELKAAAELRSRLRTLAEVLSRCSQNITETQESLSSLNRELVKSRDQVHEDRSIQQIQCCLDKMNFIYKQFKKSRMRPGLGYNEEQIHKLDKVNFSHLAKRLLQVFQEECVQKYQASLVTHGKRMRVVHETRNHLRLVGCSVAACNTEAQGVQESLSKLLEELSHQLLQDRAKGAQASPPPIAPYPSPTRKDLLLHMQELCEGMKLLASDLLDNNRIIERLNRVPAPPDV
As to conditions: at 0.1 µM.

The target of assay [11] is T4, Inhibitor of nuclear factor kappa-B kinase subunit epsilon (Homo sapiens). The note with it: at 1 µM.
Assay [12] concerns the target T5, Serine/threonine-protein kinase Nek1 (Homo sapiens) (UniProt Q96PY6).
T5 sequence (whole entry): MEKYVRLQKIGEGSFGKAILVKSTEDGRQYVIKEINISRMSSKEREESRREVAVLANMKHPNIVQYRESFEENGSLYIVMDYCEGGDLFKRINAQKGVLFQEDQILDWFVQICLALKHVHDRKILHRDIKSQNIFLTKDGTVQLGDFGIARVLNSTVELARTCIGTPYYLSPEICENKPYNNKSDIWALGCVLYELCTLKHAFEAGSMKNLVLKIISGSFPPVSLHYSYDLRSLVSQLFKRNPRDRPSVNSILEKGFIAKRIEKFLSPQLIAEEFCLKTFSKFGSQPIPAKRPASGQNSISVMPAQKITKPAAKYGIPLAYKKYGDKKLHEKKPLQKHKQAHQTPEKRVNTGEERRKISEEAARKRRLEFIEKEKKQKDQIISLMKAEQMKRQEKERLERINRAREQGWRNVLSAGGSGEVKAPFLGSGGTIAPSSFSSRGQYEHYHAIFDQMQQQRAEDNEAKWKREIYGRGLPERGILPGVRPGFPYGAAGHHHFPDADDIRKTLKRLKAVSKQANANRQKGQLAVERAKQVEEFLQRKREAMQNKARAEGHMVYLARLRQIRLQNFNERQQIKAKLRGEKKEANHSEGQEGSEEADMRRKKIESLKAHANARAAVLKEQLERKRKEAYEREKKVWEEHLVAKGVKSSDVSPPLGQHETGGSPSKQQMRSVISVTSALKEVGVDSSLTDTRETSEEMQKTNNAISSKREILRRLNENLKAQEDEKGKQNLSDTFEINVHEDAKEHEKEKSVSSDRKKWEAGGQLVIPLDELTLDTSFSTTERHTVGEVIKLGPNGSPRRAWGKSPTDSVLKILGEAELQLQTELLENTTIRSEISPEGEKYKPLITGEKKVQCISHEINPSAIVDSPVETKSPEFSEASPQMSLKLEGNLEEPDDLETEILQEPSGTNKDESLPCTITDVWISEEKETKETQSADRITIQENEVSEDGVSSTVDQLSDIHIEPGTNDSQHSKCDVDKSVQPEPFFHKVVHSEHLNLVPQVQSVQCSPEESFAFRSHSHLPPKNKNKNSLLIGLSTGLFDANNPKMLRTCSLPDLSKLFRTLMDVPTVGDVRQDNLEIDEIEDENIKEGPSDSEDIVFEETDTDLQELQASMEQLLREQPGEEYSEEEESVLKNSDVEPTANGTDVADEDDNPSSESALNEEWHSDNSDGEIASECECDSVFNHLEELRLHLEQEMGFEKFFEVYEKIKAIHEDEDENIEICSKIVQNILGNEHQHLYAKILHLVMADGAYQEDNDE
As to conditions: at 0.1 µM.

The target of assay [13] is T5, Serine/threonine-protein kinase Nek1 (Homo sapiens). As to conditions: at 1 µM.
Assay [14] concerns the target T6, Serine/threonine-protein kinase Nek2 (Homo sapiens) (UniProt P51955).
T6 sequence (whole entry): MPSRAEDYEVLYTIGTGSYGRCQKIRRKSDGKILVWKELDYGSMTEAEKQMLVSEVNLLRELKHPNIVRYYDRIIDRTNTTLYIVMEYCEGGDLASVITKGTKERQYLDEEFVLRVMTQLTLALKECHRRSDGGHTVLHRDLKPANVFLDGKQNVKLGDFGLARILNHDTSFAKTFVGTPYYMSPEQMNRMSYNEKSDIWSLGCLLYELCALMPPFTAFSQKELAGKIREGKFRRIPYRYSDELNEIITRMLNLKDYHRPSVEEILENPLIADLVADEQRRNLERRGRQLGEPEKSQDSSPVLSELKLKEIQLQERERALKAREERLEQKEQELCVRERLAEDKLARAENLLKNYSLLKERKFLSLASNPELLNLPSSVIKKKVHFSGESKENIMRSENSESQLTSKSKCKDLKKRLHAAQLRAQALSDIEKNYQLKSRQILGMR
As to conditions: at 0.1 µM.

Assay [15] concerns the target T6, Serine/threonine-protein kinase Nek2 (Homo sapiens). As to conditions: at 1 µM.
Assay [16] addresses Serine/threonine-protein kinase Nek6 (Homo sapiens) (UniProt Q9HC98). As to conditions: at 0.1 µM.
Assay [17] has the same target. The note with it: at 1 µM.
Assay [18] deals with Serine/threonine-protein kinase Nek7 (Homo sapiens) (UniProt Q8TDX7). The note with it: at 0.1 µM.
Chain of Serine/threonine-protein kinase Nek7 (Homo sapiens) (Q8TDX7 whole entry, looked up): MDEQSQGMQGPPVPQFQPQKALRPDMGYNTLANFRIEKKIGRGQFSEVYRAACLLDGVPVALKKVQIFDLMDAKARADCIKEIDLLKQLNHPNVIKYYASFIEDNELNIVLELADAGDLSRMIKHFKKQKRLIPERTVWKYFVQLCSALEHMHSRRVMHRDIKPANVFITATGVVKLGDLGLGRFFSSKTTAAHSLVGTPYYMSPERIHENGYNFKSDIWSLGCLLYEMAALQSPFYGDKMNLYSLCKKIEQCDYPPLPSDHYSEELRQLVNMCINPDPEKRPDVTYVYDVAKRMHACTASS
Assay [19] shares this target. As to conditions: at 1 µM.
Assay [20] concerns the target T7, Serine/threonine-protein kinase Nek9 (Homo sapiens) (UniProt Q8TD19).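 Further: reported value is the mean percent inhibition of NEK9.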
T7 sequence (whole entry): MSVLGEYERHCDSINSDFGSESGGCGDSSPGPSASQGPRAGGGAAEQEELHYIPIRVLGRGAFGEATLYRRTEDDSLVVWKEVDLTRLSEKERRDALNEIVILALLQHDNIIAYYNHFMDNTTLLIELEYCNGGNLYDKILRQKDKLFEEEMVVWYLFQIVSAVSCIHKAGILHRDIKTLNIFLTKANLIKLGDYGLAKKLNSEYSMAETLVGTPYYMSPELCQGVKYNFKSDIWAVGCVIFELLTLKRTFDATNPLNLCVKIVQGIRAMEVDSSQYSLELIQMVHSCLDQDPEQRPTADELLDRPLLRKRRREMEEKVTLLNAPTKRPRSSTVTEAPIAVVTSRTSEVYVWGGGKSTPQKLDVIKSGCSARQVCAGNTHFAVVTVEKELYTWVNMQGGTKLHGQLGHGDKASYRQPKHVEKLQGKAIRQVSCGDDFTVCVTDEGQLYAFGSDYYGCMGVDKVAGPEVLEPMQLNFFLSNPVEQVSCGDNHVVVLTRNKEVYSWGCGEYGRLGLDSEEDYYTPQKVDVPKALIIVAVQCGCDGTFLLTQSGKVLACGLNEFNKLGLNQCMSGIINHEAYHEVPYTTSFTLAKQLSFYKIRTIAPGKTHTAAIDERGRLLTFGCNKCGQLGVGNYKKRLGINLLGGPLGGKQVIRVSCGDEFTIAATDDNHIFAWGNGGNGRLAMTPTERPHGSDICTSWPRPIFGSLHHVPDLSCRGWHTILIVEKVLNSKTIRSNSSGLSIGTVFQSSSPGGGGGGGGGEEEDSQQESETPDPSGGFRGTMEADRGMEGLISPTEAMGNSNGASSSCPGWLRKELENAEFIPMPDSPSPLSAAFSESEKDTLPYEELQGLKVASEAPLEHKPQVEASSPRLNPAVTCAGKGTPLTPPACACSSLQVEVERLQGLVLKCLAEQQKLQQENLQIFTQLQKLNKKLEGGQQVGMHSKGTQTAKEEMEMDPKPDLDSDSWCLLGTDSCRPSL
The note with it: at 0.1 µM.

Chain of Serine/threonine-protein kinase Nek6 (Homo sapiens) (Q9HC98 whole entry): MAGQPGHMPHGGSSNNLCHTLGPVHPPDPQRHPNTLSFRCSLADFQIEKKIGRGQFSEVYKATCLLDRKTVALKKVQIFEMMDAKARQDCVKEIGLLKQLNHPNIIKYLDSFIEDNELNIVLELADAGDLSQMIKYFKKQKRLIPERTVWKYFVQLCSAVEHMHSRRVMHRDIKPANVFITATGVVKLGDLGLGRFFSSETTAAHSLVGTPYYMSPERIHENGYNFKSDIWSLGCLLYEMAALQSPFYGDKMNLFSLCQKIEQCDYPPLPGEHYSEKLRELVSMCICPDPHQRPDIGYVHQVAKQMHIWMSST
Chain of Sphingosine kinase 1 (Homo sapiens) (Q9NYA1 whole entry): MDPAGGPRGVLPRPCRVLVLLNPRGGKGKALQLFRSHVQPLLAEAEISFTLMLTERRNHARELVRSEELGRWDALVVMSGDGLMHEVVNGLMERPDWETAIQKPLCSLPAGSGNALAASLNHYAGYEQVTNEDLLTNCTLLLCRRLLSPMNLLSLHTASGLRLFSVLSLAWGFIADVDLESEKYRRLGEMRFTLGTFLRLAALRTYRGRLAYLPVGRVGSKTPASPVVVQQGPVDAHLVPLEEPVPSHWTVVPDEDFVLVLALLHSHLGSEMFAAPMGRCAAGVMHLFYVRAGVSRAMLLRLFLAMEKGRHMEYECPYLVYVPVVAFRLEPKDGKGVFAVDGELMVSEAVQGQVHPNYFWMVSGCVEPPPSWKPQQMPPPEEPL

Consider `NC(=O)c1sc(-n2cnc3ccc(C(F)(F)F)cc32)cc1OCc1ccccc1Br`, for which the inhibition (as a rule, the relative decrease from the control value, in per cent) was -0.89% in [1]; -0.23% in [2]; -0.48% in assay [3]; 3.45% in assay [4]; 5.66% in assay [5]; 12.5% in [6]. For the same compound, the inhibition in assay [7] came to 11.2%; in [8], 6.41%; in [9] it was 6.44%; in [10], 5.17%; in [11] it was 6.28%; in assay [12], 3%. In addition, the inhibition turned out to be 3.1% in [13]; 4.34% in [14]; 5.43% in assay [15]; 3.44% in assay [16]; 3.3% in assay [17]; 5.57% in assay [18]. The inhibition worked out at 3.81% in assay [19] and 8.05% in [20].
